An excerpt weighted towards active compounds, which were near 2.2% of everything screened.
PLC-gamma1 inh – inhibitors of human phospholipase C gamma1; P19174; purified PLC-gamma1, fluorogenic substrate, fluorescence; inhibition, % at 12.2 µM; 370,000 tested, 0.84% active; AID 720700
Target sequence (P19174 whole entry, looked up): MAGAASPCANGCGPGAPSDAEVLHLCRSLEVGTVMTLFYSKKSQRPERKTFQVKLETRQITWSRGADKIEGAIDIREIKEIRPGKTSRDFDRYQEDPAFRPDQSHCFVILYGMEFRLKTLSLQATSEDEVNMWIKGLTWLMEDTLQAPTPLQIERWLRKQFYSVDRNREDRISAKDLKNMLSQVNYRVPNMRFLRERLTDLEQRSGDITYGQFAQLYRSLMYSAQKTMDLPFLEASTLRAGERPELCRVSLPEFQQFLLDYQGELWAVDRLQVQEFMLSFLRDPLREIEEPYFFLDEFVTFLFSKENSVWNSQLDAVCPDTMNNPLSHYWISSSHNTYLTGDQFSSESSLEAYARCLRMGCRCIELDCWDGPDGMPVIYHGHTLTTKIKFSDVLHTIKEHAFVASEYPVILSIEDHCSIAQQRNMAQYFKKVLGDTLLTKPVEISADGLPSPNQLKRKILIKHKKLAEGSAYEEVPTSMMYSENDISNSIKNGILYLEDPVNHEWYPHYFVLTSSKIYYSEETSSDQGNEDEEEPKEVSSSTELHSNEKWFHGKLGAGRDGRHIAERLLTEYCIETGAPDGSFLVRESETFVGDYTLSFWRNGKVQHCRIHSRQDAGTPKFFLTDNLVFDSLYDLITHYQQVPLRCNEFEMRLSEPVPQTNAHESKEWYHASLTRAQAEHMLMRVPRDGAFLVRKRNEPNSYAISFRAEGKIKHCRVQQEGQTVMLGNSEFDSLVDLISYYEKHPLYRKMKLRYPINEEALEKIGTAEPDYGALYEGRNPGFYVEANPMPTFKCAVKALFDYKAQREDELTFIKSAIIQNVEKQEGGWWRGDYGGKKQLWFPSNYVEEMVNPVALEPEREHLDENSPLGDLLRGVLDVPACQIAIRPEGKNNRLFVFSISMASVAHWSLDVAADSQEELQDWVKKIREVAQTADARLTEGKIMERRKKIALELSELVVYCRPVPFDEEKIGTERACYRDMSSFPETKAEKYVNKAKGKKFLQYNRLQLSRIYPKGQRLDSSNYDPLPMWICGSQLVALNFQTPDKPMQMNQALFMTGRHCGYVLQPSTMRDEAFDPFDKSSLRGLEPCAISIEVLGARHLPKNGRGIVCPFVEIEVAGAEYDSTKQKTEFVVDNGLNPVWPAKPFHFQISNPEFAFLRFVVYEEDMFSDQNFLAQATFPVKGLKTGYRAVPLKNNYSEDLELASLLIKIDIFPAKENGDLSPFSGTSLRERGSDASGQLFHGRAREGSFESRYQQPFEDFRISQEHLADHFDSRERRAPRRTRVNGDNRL
H9c2 protect – myocardial damage modulation in H9c2 cells | H9c2 cardiomyocytes, H2O2 injury protection, ATPLite, 2 h | protection from H2O2 cell death, % at 20 µM | 360,000 tested, 0.63% active;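 active = compounds giving at least 50% protection of heart cells from peroxide-induced death in the single-dose screen, raw or plate-pattern-corrected value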;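 also: 0% = DMSO wells with peroxide and 100% = DMSO wells without peroxide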
PLCb3 inh – blocks human PLC-beta3 enzyme activity. Purified PLC-beta3, fluorogenic substrate, fluorescence. AID 720704. inhibition, % at 12.2 µM. 370,000 tested, 0.18% active. Q01970; in the data active = inhibition above about 11%;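 also: 0% = median of compound wells on plate and 100% = full blocker control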
FAS-TE inh – FAS thioesterase (human) inhibition; P49327; recombinant FAS-TE, OMFH fluorogenic substrate, fluorescence endpoint; inhibition, % at 15 µM; 360,000 tested, 0.67% active; AID 602261;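 active = compounds whose normalised, plate-corrected inhibition of enzyme fluorescence in the single-dose primary screen is 50% or more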;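 also: 0% = DMSO with enzyme and 100% = substrate without enzyme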
PLCg1 ctr – PLC-gamma1 inhibition, counter-screen for PLC-beta3 hits; shares compounds with PLC-gamma1 inh; purified PLC-gamma1, fluorogenic substrate, fluorescence; inhibition, % at 12.3 µM; 3,300 tested, 3.1% active
PLCbeta3 conf – confirmation of human PLC-beta3 inhibitors | shares compounds with PLC-gamma1 inh | purified PLC-beta3, fluorogenic substrate fluorescence | inhibition, % at 12.3 µM | 3,300 tested, 1% active | AID 743261; in the data active = inhibition above about 11%
Numbers without * were called inactive; · = no result shown. Rule as the data show it, unless noted: active = inhibition above about 9.5%; inactive = the rest.

SMILES | PLC-gamma1 inh | H9c2 protect | PLCb3 inh | FAS-TE inh | PLCg1 ctr | PLCbeta3 conf
O=C(C1CCCN(Cc2ccc(Br)cc2)C1)N1CCCCC1 (stereo unspecified) | 13* | -1 | 3 | -5 | -5 | -2
Cc1cccc(-c2nnc(SCC(=O)c3ccc(F)cc3)n2C)c1 | 0 | · | 3 | · | · | ·
CC1CN(C(=O)CS(=O)(=O)Cc2ccc(Cl)cc2)CC(C)O1 (stereo unspecified) | 2 | 2 | -10 | -7 | · | ·
O=S1(=O)CCN(CCc2ccccc2)CC1 | 6 | 2 | 12* | -6 | -8 | -12
CC(C)Oc1ccc(N2CC(C(=O)Nc3ccc(N4CCOCC4)cc3)CC2=O)cc1 (stereo unspecified) | 12* | -1 | 12* | -9 | 5 | 4
CC(C)CC(=O)Nc1cccc(NC(=O)CC(C)C)n1 | 10* | -1 | -3 | -6 | -8 | -7
Cc1cc(SCC(=O)N2CCCC2=O)nc2ccccc12 | 12* | 3 | -1 | 0 | -3 | -4
Cc1ccc(NC(=O)N(Cc2ccco2)Cc2cc3cc(C)cc(C)c3nc2Cl)cc1 | -1 | · | 2 | · | · | ·
CC(=O)NC1C(OCCOc2ccc(Cl)cc2Cl)OC(COC(C)=O)C(OC(C)=O)C1OC(C)=O (stereo unspecified) | 10* | -5 | 4 | -6 | -4 | -1
CC(COc1ccc(Br)cc1)CN1CCC(C(O)(c2ccccc2)c2ccccc2)CC1 (stereo unspecified) | 2 | · | -2 | · | · | ·
CC(C)Oc1ccc(S(=O)(=O)N2CCCCC2)cc1NC(=O)C1=COCCO1 | 3 | -5 | -5 | 11 | · | ·
O=C(CCN=C1NS(=O)(=O)c2ccccc21)OCC(=O)c1ccccc1 | -3 | -4 | -8 | -1 | · | ·
CCC(C)c1ccc(NC(=O)CSc2nnc(-c3cccc(C)c3)n2C)cc1 (stereo unspecified) | 1 | · | 5 | · | · | ·
C[C@H](O)[C@@H]1C(=O)N2CCc3c([nH]c4c(-c5ccc6c(c5)OCO6)cccc34)[C@@H]2C[C@@H]1N(C)C(=O)NC1CCCCC1 | -40 | · | -52 | · | · | ·
O=C(NC1CCCCC1)NS(=O)(=O)c1ccc2c(c1)CCC2 | -4 | 0 | -7 | -5 | · | ·
CCOC(=O)CC[C@@]1(C(=O)OCC)C[C@@H](CC(=O)NCCCOC)C(=O)N2CCCC=C21 | -1 | · | 0 | · | · | ·
Cc1cc(C(=O)N2CCN(c3ccc([N+](=O)[O-])cc3)CC2)no1 | 9.5* | -1 | 9 | -6 | -4 | -3
CCCn1nc(C(=O)Nc2nnc(C3CC3)s2)c2ccccc2c1=O | -1 | 1 | -6 | -4 | · | ·
C(=C\c1ccccc1)/C=N/n1cnnc1 | 10* | 3 | -2 | -6 | 8 | 4
CC(=O)CC[C@@H]1CC[C@]2(CCCN(C(=O)c3ccno3)C2)O1 | 0 | · | 1 | · | · | ·
CN(Cc1ccccc1)C(=O)CCn1c(=O)oc2ccccc21 | -1 | -2 | 0 | -3 | · | ·
Cc1cccc(Nc2ccc(S(=O)(=O)N3CCOCC3)cc2[N+](=O)[O-])c1 | 3 | -2 | 4 | 25 | · | ·
O=C(CSc1nnc(Cc2ccccc2)n1-c1cccc(Cl)c1)N1CCOCC1 | 6 | 0 | 0 | -6 | · | ·
COc1ccc(S(C)(=O)=O)cc1S(C)(=O)=O | 9.5* | 0 | 8 | -6 | -5 | -2
O=C(O)c1cc([N+](=O)[O-])ccc1Nc1ccccc1 | -43 | 6 | -52 | -5 | · | ·
SMILES | PLC-gamma1 inh | H9c2 protect | PLCb3 inh | FAS-TE inh | PLCg1 ctr | PLCbeta3 conf
CS(=O)(=O)N(CCc1ccccc1)CC(=O)N1CCCC1 | -1 | -2 | -7 | -5 | · | ·
C[C@@]12C(=O)N(c3cccc(Cl)c3)C(=O)N1[C@@H]1c3ccccc3OC[C@@H]1[C@H]2c1ccccc1 | 0 | 5 | 1 | 20 | · | ·
COc1cc(/C=C(/C#N)c2ccccc2)ccc1Oc1ccc([N+](=O)[O-])cn1 | 1 | -6 | -2 | 4 | · | ·
Cc1onc(-c2c(Cl)cccc2Cl)c1C(=O)ONC(=O)c1cc(C(F)(F)F)cc(C(F)(F)F)c1 | 10* | -1 | 5 | -1 | 4 | 4
CN(C(=O)CS(=O)(=O)c1cccc(Cl)c1)c1ccccc1 | 11* | 6 | 3 | -3 | -3 | -1
CCN(CC)C(=O)CC[C@H]1CC[C@]2(CCCN(S(=O)(=O)C3CCCCC3)C2)O1 | 1 | · | 0 | · | · | ·
C#CCOn1c(-n2nc(C)cc2C)nc2ccccc2c1=O | 10* | 3 | -3 | -3 | -2 | -3
CCOc1ccc(S(=O)(=O)N2CCC(C(=O)NCc3cccnc3)CC2)cc1 | 12* | -1 | -3 | -2 | -2 | 1
C=CCNC(=O)C(C(=O)OCC)C1CCCCC1 (stereo unspecified) | 10* | 0 | 14* | -8 | -2 | -8
CCOC(=O)CC[C@@H]1CC[C@]2(CCCN(Cc3ccc(OC)cc3)C2)O1 | 3 | · | -2 | · | · | ·
CCOc1cc(S(=O)(=O)NC2CC(C)(C)NC(C)(C)C2)ccc1Cl | 4 | 1 | -1 | -5 | · | ·
COc1ccccc1/C=C1/C(=O)N(c2ccccc2)N=C1C | 28* | 7 | 0 | -2 | -7 | -3
Cc1ccc(-c2c[n+](CC(=O)Nc3ccccc3C)c3n2CCC3)cc1 | 9.8* | 2 | -5 | -6 | -1 | 2
COc1cccc(C(=O)N(CN2CCCC2=O)c2cccc(Cl)c2)c1 | 11* | 2 | 6 | -7 | -2 | 0
CCc1ccc(C2c3[nH]c4ccccc4c3CCN2C(=O)c2cc(C)nn2C)cc1 (stereo unspecified) | 10* | -1 | 2 | 25 | -5 | -5
CC/C(C)=N\NC(=O)CNC(=O)c1ccc(Cl)cc1Cl | -4 | -2 | -2 | -8 | · | ·
CC1(C)OC(C)(C)C(=N/O)/C1=N\N | 1 | · | 2 | · | · | ·
CCn1c(CNc2ccc(F)cc2)nnc1SCC(=O)Nc1ccccc1OC | 11* | -5 | 5 | -4 | -7 | -2
COc1cccc(C(=O)N/N=C/c2ccc(OC3CSC3)cc2)c1 | 10* | 3 | 2 | 5 | -1 | 0
O=C(CSC1CCc2ccccc21)NN=Cc1ccco1 (stereo unspecified) | -5 | · | -4 | · | · | ·
Cc1ccc(CN(C)C(=O)COC(=O)CSc2ccc([N+](=O)[O-])cc2)cc1 | 1 | -4 | -2 | 40 | · | ·
CC(C)(C)OC(=O)/C=C/[C@@H](CC1CCCC1)Sc1ccc(C(C)(C)C)cc1 | -1 | · | 4 | · | · | ·

Bioassay records: PubChem, several laboratories
